High-throughput results (PubChem BioAssay)
In the library only some 2.8% were active in any assay of this set; here they are far more common.
SENP8 block-1: human SENP8 protease inhibitors, primary screen, biochemical, fluorescence, Nedd8 protein substrate, uHTS. recombinant SENP8. inhibition, % at 20 µM. 0.64% of 360,000 active; in the data active = inhibition mostly above about 40%, no sharp cut-off; inactive = mostly below about 27%
Target sequence (Q96LD8 whole entry, looked up): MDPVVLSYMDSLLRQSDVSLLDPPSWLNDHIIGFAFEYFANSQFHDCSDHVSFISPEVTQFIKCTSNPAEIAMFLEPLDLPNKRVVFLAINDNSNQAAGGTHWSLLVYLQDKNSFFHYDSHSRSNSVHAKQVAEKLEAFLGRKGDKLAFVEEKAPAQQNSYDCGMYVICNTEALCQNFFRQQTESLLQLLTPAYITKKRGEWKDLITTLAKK
Platelet DG rel: inhibitors of platelet dense granule secretion, primary screen, cell-based, MLPCN, human platelets; inhibition, %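 (compounds screened at 7.5 µM in platelet-rich plasma)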; 0.22% of 300,000 active; AID 1663, 2009; human platelet-rich plasma, SFLLRN dense granule ATP release, luminescence;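 active = mean replicate score, as percent of positive control, at or above 50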
HSP90 inh: HSP90 inhibitors, primary screen, cell lysate, luminescence | 0.91% of 290,000 active | inhibition, % at 5.6 µM | Rabbit reticulocyte lysate, luciferase refolding luminescence, 3 h;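 active = inhibition above the screen-wide mean plus 3 SD, computed separately per campaign, cut at about 16% in these data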;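 note: inhibitors lower the luminescence because luciferase stays unfolded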
SENP6 block: SENP6 protease inhibitors, primary screen, biochemical, luminescence, uHTS | Sentrin-specific protease 6 (Homo sapiens), Q9GZR1 | Recombinant SENP6 catalytic domain, aminoluciferin luminescence | inhibition, % at 10 µM | 1.8% of 330,000 active | AID 2599, 2010;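 active = inhibition above about 50% at the single tested dose, limit read from the data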
SENP7 inh: SENP7 protease inhibitors, primary screen, biochemical, luminescence, uHTS; inhibition, % at 5 µM; AID 434973, 2010; recombinant SENP7, Z-RLRGG-aminoluciferin luminescence, 40 min; 1.5% of 330,000 active; Sentrin-specific protease 7 (Homo sapiens), Q9BQF6;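 active = inhibition above about 50% at the single test dose, limit read from the data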
Target sequence (Q9BQF6 706-1050 limits assumed): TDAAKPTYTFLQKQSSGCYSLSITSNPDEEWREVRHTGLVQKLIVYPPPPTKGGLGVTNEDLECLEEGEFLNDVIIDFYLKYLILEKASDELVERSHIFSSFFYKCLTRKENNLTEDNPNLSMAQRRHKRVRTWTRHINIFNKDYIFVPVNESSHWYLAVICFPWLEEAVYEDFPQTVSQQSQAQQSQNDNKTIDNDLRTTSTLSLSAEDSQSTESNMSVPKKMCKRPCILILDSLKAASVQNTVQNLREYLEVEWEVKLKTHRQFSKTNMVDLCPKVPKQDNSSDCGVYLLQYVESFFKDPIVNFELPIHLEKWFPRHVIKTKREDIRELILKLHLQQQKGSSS
SENP8 block-2: SENP8 protease inhibitors, primary screen, biochemical, luminescence. purified SENP8, Z-RLRGG-aminoluciferin cleavage. inhibition, % at 10 µM. 1.2% of 330,000 active. AID 2540, 2010; in the data active = inhibition above about 50%
HSP90 confirm: HSP90 inhibitors, confirmation, cell lysate, luminescence | shares compounds with HSP90 inh | rabbit reticulocyte lysate, luciferase refolding luminescence, 3 h | inhibition, % at 5.9 µM | 64% of 2,300 active | AID 1846, 2009; in the data active = inhibition above about 18%
luciferase ctr: firefly luciferase inhibitors, HSP90 counter-screen, confirmation, artefact control for HSP90 inhibitor project, biochemical, luminescence, triplicate; shares compounds with HSP90 inh; purified native firefly luciferase; inhibition, % at 5.9 µM; 48% of 2,300 active; AID 1847, 2009;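 active = inhibition above the mean inhibition of all tested sample wells plus 3 SD, cut at about 10% in these data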
SENP8 conf: SENP8 protease inhibitors, retest, confirmation, biochemical, luminescence, single concentration; AID 488912, 2010; inhibition, % at 12.5 µM; Recombinant SENP8, Z-RLRGG-aminoluciferin luminescence, 60 min; shares compounds with SENP7 inh; 40% of 6,200 active;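 active = mean inhibition across replicates above about 50%, limit read from the data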
SENP6 conf: SENP6 protease inhibitors, confirmation, biochemical, luminescence, single concentration. shares compounds with SENP7 inh. recombinant SENP6, Z-RLRGG-aminoluciferin luminescence. inhibition, % at 12.5 µM. 58% of 6,200 active. AID 488915, 2010
SENP7 conf: SENP7 protease inhibitors, retest, confirmation, biochemical, luminescence, single concentration. shares compounds with SENP7 inh. recombinant SENP7, Z-RLRGG-aminoluciferin luminescence, 40 min. inhibition, % at 12.5 µM. 69% of 6,200 active. AID 488917, 2010
Casp3 select: caspase-3 protease inhibitors, confirmation, selectivity assay for SENP inhibitor project, biochemical, single concentration. shares compounds with SENP7 inh. purified caspase-3, Z-DEVD-aminoluciferin luminescence, 60 min. inhibition, % at 12.5 µM. 60% of 6,200 active;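 active = mean inhibition above about 50%, limit read from the data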
SENP luc ctr: interferes with luciferase luminescence in SENP counter-screen. 39% of 6,200 active. shares compounds with SENP7 inh. Pre-incubated SENP8/Z-RLRGG-aminoluciferin, luciferase luminescence interference. inhibition, % at 12.5 µM. AID 488919;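 active = mean inhibition above about 50% when retested at one dose, limit read from the data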
Of the large screens only hits and unclear results are named; the others gave an inactive call (follow-up assays come after a bar, where shown).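 Rule for the calls, unless noted: active = mean inhibition above about 50% in the one-dose retest (limit read from the data); inactive = the rest.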

COc1ccc(-c2cc3nc(CCl)[nH]c(=O)c3s2)cc1	HSP90 inh 49.8, SENP6 block 93.9, SENP7 inh 58.9, SENP8 block-2 82.7 | HSP90 confirm 56.5 | luciferase ctr 59.3 | SENP8 conf 65.8 | SENP6 conf 90.6 | SENP7 conf 70.3 | Casp3 select 82.0 | SENP luc ctr inactive
Cc1cc(Cl)ccc1NC(=O)CN1C(=O)C(=O)N(C2CCCC2)C1=O	none (no result: Platelet DG rel, HSP90 inh)
COc1ccc(C(=O)/C=C/Nc2cc(C)ccn2)cc1	Platelet DG rel inconclusive, HSP90 inh 31.0, SENP6 block 95.4, SENP7 inh 95.0, SENP8 block-2 95.4 | HSP90 confirm 68.5 | luciferase ctr 54.8 | SENP8 conf inactive | SENP6 conf 98.6 | SENP7 conf 102.8 | Casp3 select 96.4 | SENP luc ctr inactive
COc1cc(C2NC(=S)NC(C)=C2C(=O)Nc2cc(C)cc(C)c2)ccc1O (stereo unspecified)	none
Clc1ccc(/C=N/NC2=Nc3cccc4cccc2c34)cc1	none
O=c1[nH]cc(S(=O)(=O)N2CCN(c3ccc(F)cc3)CC2)c(=O)[nH]1	none (no result: Platelet DG rel, HSP90 inh, SENP6 block, SENP7 inh, SENP8 block-2)
Cc1cc(C(=O)COC(=O)c2ccc(O)cc2)c(C)n1-c1ccccc1F	HSP90 inh 50.3 | HSP90 confirm 58.4 | luciferase ctr 49.2
O=C(NC1CCCCC1)NC1C2CC3CC(C2)CC1C3 (stereo unspecified)	none
CNC(=O)c1sc2nc(-c3ccc(OC)cc3)cn2c1C	none
COc1ccc(-c2cc(C(=O)O)c(C)o2)cc1OC	HSP90 inh 76.4, SENP6 block 87.4, SENP7 inh 82.0, SENP8 block-2 73.4 | HSP90 confirm 89.8 | luciferase ctr 64.6 | SENP8 conf 84.6 | SENP6 conf 83.9 | SENP7 conf 96.6 | Casp3 select 90.2 | SENP luc ctr 84.6
CCn1nnc2cc(C(=O)NCCc3ccccc3F)ccc21	HSP90 inh 43 | HSP90 confirm 59 | luciferase ctr 39
Cc1ccc(NC(=O)c2cc3ccccc3oc2=N)cc1	HSP90 inh 55, SENP6 block 58, SENP7 inh 90 | HSP90 confirm 20 | luciferase ctr 31 | SENP8 conf inactive | SENP6 conf inactive | SENP7 conf inactive | Casp3 select inactive | SENP luc ctr inactive
CCc1ccccc1N(CC(=O)N1CCCC1)S(C)(=O)=O	HSP90 inh 22 | HSP90 confirm inactive | luciferase ctr inactive
O=C(/C=C/c1ccccc1Cl)Nc1cccc(O)c1	HSP90 inh 22.9, SENP6 block 97.8, SENP7 inh 95.9, SENP8 block-2 93.9 | HSP90 confirm 35.8 | luciferase ctr 14.8 | SENP8 conf 96.1 | SENP6 conf 97.0 | SENP7 conf 101.6 | Casp3 select 90.7 | SENP luc ctr 96.4
CCOc1ccccc1Nc1nc(-c2sc(NC(=O)c3cccc(Cl)c3)nc2C)cs1	HSP90 inh 73.1, SENP6 block 84.1, SENP7 inh 77.0, SENP8 block-2 68.3 | HSP90 confirm 33.0 | luciferase ctr inactive | SENP8 conf inactive | SENP6 conf inactive | SENP7 conf inactive | Casp3 select inactive | SENP luc ctr inactive
O=C(N/N=C/c1ccc([N+](=O)[O-])o1)C(=O)Nc1ccc(C(=O)O)cc1	none
O=C(CSCc1ccccc1)N=Nc1c(O)[nH]c2ccccc12	none
Cc1cccc(NC(=O)c2cc3ccccc3oc2=O)c1	HSP90 inh 20, SENP6 block 88, SENP7 inh 97, SENP8 block-2 64 | HSP90 confirm 33 | luciferase ctr 13 | SENP8 conf inactive | SENP6 conf inactive | SENP7 conf inactive | Casp3 select inactive | SENP luc ctr inactive
COc1ccc(N(C(C)C(=O)Nc2ccc(S(=O)(=O)N3CCCCC3)cc2)S(C)(=O)=O)cc1 (stereo unspecified)	HSP90 inh 18 | HSP90 confirm inactive | luciferase ctr inactive
COc1ccc(/C=N/Nc2nc(C(=O)O)cs2)cc1	HSP90 inh 66, SENP6 block 93, SENP7 inh 97, SENP8 block-2 96 | HSP90 confirm 90 | luciferase ctr 74 | SENP8 conf 97 | SENP6 conf 98 | SENP7 conf 102 | Casp3 select 63 | SENP luc ctr 98
O=C(N/C(=C\c1cccc(Br)c1)C(=O)N1CCOCC1)c1ccco1	none
CC(C)c1ccc(Nc2n[nH]c(=S)s2)cc1	none (no result: Platelet DG rel, HSP90 inh, SENP6 block, SENP7 inh, SENP8 block-2)
